This note sets out measurements from ChEMBL document CHEMBL4513216, “Probing the Open Global Health Chemical Diversity Library for Multistage-Active Starting Points for Next-Generation Antimalarials” (ACS Infect Dis, 2020).

About 2,100 (3.2%) of roughly 65,000 compounds showed an effect of 50% or more. The median lay at about -52%. The full list was thinned out, with strong results kept by preference.

The experiment deals with Plasmodium falciparum. In words: Screen against P. falciparum Asexual Blood Stage (ABS), at 5uM. The format is functional, Dd2. The settings on record: tested at 5 uM.
In the case of `COc1ccc(C(=O)C2CCCN(c3cc(C#N)ccn3)C2)cc1F` (configuration not stated), the INHIBITION worked out at -126%. Regarding `Cc1cc(Oc2ccccc2)nc(C2CCCCN2)n1` (configuration not stated), the INHIBITION is reported as -17.4%. To `CN(Cc1ccco1)C1CCC12CCN(C(=O)N1CCCC1)CC2` (configuration not stated) belongs -76%; to `CCN(CC)C1CCN(C(=O)NCc2cccc(-n3cccn3)c2)C1` (configuration not stated), -61.3%; to `O=C(c1cnco1)N1CCC(Cc2cccc3ncccc23)CC1`, -2.05%. To `Cc1n[nH]cc1CNCC1(c2ccccc2Cl)CCOCC1` belongs 57.1%. Regarding `CC(Cn1ccnc1)NC(=O)N1CCN(Cc2ccncc2)CC1` (configuration not stated), the INHIBITION is given as -125%. To `O=C1CC(c2ccncc2)C2(CCN(C(=O)c3cccs3)CC2)N1` (configuration not stated) belongs -50.7%; to `CCOc1ccc(C(=O)Nc2c(C)nc3ccccn3c2=O)cc1`, -144%. In the case of `O=C(c1cnc2[nH]c(=O)[nH]c(=O)c2c1)N1CCCC1C1CCCCC1` (configuration not stated), the INHIBITION is on record as 0.342%.

Consider `Cc1ccc(CNCC2CCN(CCO)CC2)cc1`, for which the INHIBITION is 13%. `CN1CCC2(CCN(S(=O)(=O)c3ccc(-c4cnco4)s3)CC2)C1`: the INHIBITION amounted to 68.4%. For `Cc1ccc(CN(Cc2ccccn2)C(=O)[C@H]2CC[C@@H](N)C2)s1`, the INHIBITION was -57.1%.

As for `O=c1cc(N2CCCC2)cnn1CC(F)F`, the INHIBITION is listed as -88.9%. For `CCN1CCn2c(C)cnc2C12CCN(C(=O)CC(C)C)CC2`, the INHIBITION is -55.6%. Take `COC(=O)CNC(=O)c1nc(-c2ccccc2OC)c2cnccn12`: the INHIBITION is reported as -115%. With `CCCC1CCCN(C(=O)Nc2ccc(F)c(C(N)=O)c2)CC1` (configuration not stated), the INHIBITION is given as -46%. For `CCOC(=O)CNC(=O)NCc1cc(C)n(-c2ccccc2OC)c1C`, the INHIBITION is -24.9%.

As for `COCCCNC(=O)Cc1nc(-c2ccncc2)n[nH]1`, the INHIBITION was -95.8%. `Cc1nc(OCC(=O)N2CCCC2)cc(-n2cccn2)n1`: the INHIBITION was -111%. `CN(Cc1cccnc1)[C@@H]1CN(Cc2ccccn2)[C@@H]2CCCO[C@H]12`: the INHIBITION turned out to be 50.8%. Turning to `Clc1ccc(C2(NCc3noc(C4CC4)n3)CCOCC2)cc1`, the INHIBITION was 3.57%. Next, `Cc1noc(C)c1CN1Cc2cnn(C)c2C(COCC2CC2)C1` (configuration not stated): -81.3%. To `OC1(CN2CCCC2)CCCN(Cc2ccc(F)cc2Cl)C1` (configuration not stated) belongs 58.3%; to `Cc1cc(-c2nn3c(C(C)C)nnc3s2)on1`, -33%; to `OC1(CN2CCN(c3cccc(C(F)(F)F)c3)CC2)CNCCOC1` (configuration not stated), 57%.

On to `CCCC(=O)N1CC[C@@H]2[C@H](CC1)N(Cc1cccc(C)n1)CCS2(=O)=O`, for which the INHIBITION is reported as -82%. To `CCN(Cc1ccco1)C(=O)C1=NN(c2ccccc2)C(=O)CN1` belongs 60.6%; to `CC(C)(C)n1ncc2c1CCCC2NCc1cccc2c1OCO2` (configuration not stated), 56.8%; to `COc1ccc(CNC(Cn2cncn2)c2ccccc2)cc1C` (configuration not stated), -102%.

With `O=C(O)c1cc(-c2ccncc2F)cc(S(=O)(=O)N2CCCCCC2)c1`, the INHIBITION is on record as -154%. In the case of `CCOc1ncnc2c1CCN(C(=O)NCc1cccnc1)CC2`, the INHIBITION came to -58.1%.

As for `COCC(=O)N1C[C@H]2CNC[C@@]2(C(=O)NCc2cc(C)n[nH]2)C1`, the INHIBITION is listed as 4.75%. Next, `NC1CCC(Nc2nccc(CCC(F)(F)F)n2)CC1` (configuration not stated): 50.3%; `COc1ccccc1OCCN1CCCCC1Cn1cncn1` (configuration not stated): -9.63%; `CC(C)c1nc(CN2CCCC2Cn2cncn2)no1` (configuration not stated): -59.5%. Next, `Cc1cc(CN2CCOC(Cn3nc(C)cc3C)C2)on1` (configuration not stated): 46.7%.

Consider `CC(=O)N1CCN(CCNc2ncc(Br)cc2C)CC1`, for which the INHIBITION is recorded as -22.7%.

Consider `O=C([C@H]1CCCO1)N1CCCC2(COCCN(c3ccccc3)C2)C1` (some centres not stated), for which the INHIBITION is reported as 25.2%. Next, `Cc1csc2ncnc(N3CCC(Cn4cc(C(C)(C)O)nn4)CC3)c12`: -46.7%; `Cc1nnc(N2CC[C@H]3C[C@H](C(=O)N4CCOCC4)O[C@H]3C2)s1`: -42.1%. Next, `CN1Cc2nc[nH]c2C[C@H]1C(=O)NC1CCCCC1`: 53%; `COc1ccc(-n2cnnc2SCC(=O)N(C)C(C)C)cn1`: -60.2%; `CCc1ccc(CN(C)C(=O)C(c2ccccc2F)N(C)C)nc1` (configuration not stated): -0.644%. To `CN(CCO)c1nc(-c2ccccn2)nc2c1CCNC2` belongs -79.2%; to `Cc1ccc2c(c1)CCC21CCN(C(=O)CO)CC1`, -19.8%; to `Cc1cc(F)ccc1CN1CCCC2(C1)OCCO2`, -67.8%.

Take `COCC(c1cccc(C(F)(F)F)c1)N(C)C(=O)c1ccncc1` (configuration not stated): the INHIBITION was -196%. `CN(C[C@@H]1CCC[C@@H]2CN(c3ncccn3)C[C@@H]21)C1CC1`: the INHIBITION is 17.5%.

On to `CN(C)C1Cc2ccccc2N(S(=O)(=O)c2ccccc2C#N)C1` (configuration not stated), for which the INHIBITION is on record as 56.6%. Take `CC(C)c1cc(C(=O)NCCN2CCOCC2)nc(N2CCCC2)n1`: the INHIBITION is given as -70.3%. Next, `COc1cc2c(cc1CN1C[C@@H](CN3CCOCC3)[C@@H](CO)C1)CCC2`: 21.7%.

With `O=C1CC[C@H]2CN(Cc3ccc(Cl)s3)CC[C@H]2N1CCc1c[nH]cn1`, the INHIBITION amounted to 66.6%. `O=C1CCCC2=Nc3nonc3NC(c3cc(Cl)ccc3F)C12` (configuration not stated): the INHIBITION was found to be -54%.

For `CN1CCCC1CNC(=O)CCCOCc1ccccc1` (configuration not stated), the INHIBITION is -46.6%. Consider `Cc1ccoc1CNCc1nnc2n1CC(C(F)(F)F)CC2` (configuration not stated), for which the INHIBITION was -13.5%. To `O=C1CC[C@H]2[C@H](CCN2C(=O)C2CCOC2)N1Cc1ccncc1` (some centres not stated) belongs -87.6%; to `Cc1ccc(O)c(CNCC(C)c2nc3ccccc3o2)n1` (configuration not stated), 63.2%. Next, `Cc1nc(CN2CCCC(CCc3c(F)cccc3F)C2)c[nH]1` (configuration not stated): 43.1%. `Cc1cc(C(=O)NC2CCCc3c2cnn3-c2cccc(C)c2C)[nH]n1` (configuration not stated): the INHIBITION is reported as -1.74%. Consider `Cc1ncnc2c1CCN(C(=O)N(C)C)CC2`, for which the INHIBITION is listed as -100%. In the case of `COc1ccc(C(NCc2cccc(C#N)c2)C2CC2)cc1` (configuration not stated), the INHIBITION is listed as 48.3%.

For the molecule `O=C(C1CCCCC1)N1CCC2(CCCN2CC2CC2)CC1`, the INHIBITION is -19.9%. For the molecule `COCCCn1ccc(NC(=O)NCCCn2ccnc2)n1`, the INHIBITION is recorded as -58.9%.

For `CC1CCCCN1CCNC(=O)c1ccn(-c2ccccc2)n1` (configuration not stated), the INHIBITION is listed as 22%.

Consider `C[C@H](O)CNc1cc(-c2ccncc2)ncn1`, for which the INHIBITION is given as -170%. As to `CC(C)(C)CC(=O)NCCn1nc(C2CCNC2)c2cccnc21` (configuration not stated), the INHIBITION is on record as -134%.
